Compounds with a hit are over-represented: about 3.3% of the library has one in this group of screens.
Giardia FBPA inh – inhibitors of Giardia lamblia fructose-1,6-bisphosphate aldolase; A8B2U2; purified Giardia FBPA; Potency, µM (series often up to 59.6 µM), for inactives: at the top dose activity, negative = inhibition, usual class: inhibitors; actives 0.71% (n = 290,000); note: nearly all actives have a fitted effect of over 55% in size
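40 nM FBPA preincubated 10 min at RT with compound (up to 57.5 uM final), then substrate plus GAPDH/TPI/NAD/arsenate coupling and diaphorase/resazurin added. Fluorescence read after 20 min at RT, 525/598 nm.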
RE007 growth inh – less growth of the S. pombe RE007 Vpr strain | actives 0.21% (n = 360,000) | S. pombe RE007 Vpr strain, BacTiter-Glo ATP luminescence, 24 h | Potency, µM (doses to about 92.2 µM), without a hit: top-dose activity change, negative = less growth, actives largely listed as inhibitors; active = well fitted falling curve with a large enough effect; inconclusive = small, poorly fitted or top-dose-only effect; inactive = no such curve, though single readings can be large or run the other way; note: nearly all actives have a fitted effect of over 50% in size
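Fission yeast RE007 carrying one integrated HIV-1 vpr copy, seeded at OD 0.01 in PMG+AL medium with 23 nL pinned compound. Grown 24 h at 30 degrees; viability read by BacTiter-Glo luminescence after 5 min.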
TbPYK inhibitor – blocks Trypanosoma brucei pyruvate kinase. TbPYK enzyme, Kinase-Glo Plus ATP luminescence, 45 min. Q57TT1. actives 0.12% (n = 410,000). AID 624173. Potency, µM (highest dose often 76.8 µM), inactives show at the highest dose activity, negative = inhibition, most hits filed as inhibitors; note: nearly all actives have a fitted effect of over 50% in size
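Readout: single end-point luminescence (Kinase-Glo Plus, 10 min). Reaction conditions were TbPYK/substrate plus 130 uM ADP, 45 min at RT, pH 7.2 TEA buffer. No-enzyme wells served as controls, and data were normalized before concentration-response fitting.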
Sm TGR inh – blocks Schistosoma mansoni thioredoxin glutathione reductase; Q962Y6; purified TGR, DTNB reduction, TNB absorbance 405 nm; Potency, µM (top dose mostly 114 µM), for the others: at the highest dose activity change, negative = inhibition, hits mostly inhibitors; actives 3% (n = 360,000); note: nearly all actives have a fitted effect of over 60% in size
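TGR 20 nM + NADPH 100 uM (dispensed conc.), cpd preinc 15 min RT; start with NADPH (500 uM addition) then DTNB (15 mM addition). Kinetic TNB absorbance, 405 nm filter. Four-parameter Hill fit across titration.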
LmPK inh – LmPK (Leishmania mexicana) enzyme inhibition | Q27686 | actives 0.37% (n = 290,000) | AID 1721 | Potency, µM (top dose mostly 57.5 µM), for the others: at the highest dose activity change, negative = inhibition, usual class: inhibitors | purified LmPK, Kinase-Glo ATP luminescence, 1 h
Target sequence (Q27686 whole entry, looked up): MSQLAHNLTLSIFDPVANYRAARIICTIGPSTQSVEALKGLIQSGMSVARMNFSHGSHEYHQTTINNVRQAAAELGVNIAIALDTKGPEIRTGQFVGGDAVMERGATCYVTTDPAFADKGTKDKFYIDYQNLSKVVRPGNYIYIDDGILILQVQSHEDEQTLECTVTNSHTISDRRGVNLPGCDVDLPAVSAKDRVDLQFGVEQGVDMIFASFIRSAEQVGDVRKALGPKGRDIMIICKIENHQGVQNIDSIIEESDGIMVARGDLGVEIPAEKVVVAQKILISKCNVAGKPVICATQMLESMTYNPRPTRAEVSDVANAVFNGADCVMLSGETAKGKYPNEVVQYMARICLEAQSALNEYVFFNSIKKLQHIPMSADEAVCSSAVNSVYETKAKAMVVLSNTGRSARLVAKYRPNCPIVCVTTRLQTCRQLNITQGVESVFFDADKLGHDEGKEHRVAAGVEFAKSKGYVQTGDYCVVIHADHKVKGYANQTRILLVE
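Screened at intermediate enzyme activity to detect both inhibitors and activators: LmPK at 0.1 nM, with a 0.5 nM enzyme column as activation reference. PEP 0.5 mM, ADP 0.1 mM; ATP detected by luminescence after 1 h.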
Active calls of the source: *; ? = inconclusive; · = not tested or not shown; [ ] = remark or other dose. Unless noted, calls come from the whole dose curve; as a rule, active = well fitted curve in the direction sought with a large enough effect; inconclusive = small, poorly fitted or top-dose-only effect, or another doubt; inactive = no such curve, though single readings can be large; an effect the other way counts as inactive or inconclusive. % is set by controls: 0 for no effect and ±100 for the full control effect; potency is the fitted concentration of half-maximal effect.

SMILES	Giardia FBPA inh	RE007 growth inh	TbPYK inhibitor	Sm TGR inh	LmPK inh
OCCN(CC#CC(O)(c1ccccc1)c1ccccc1)CCO	-22%	2%	-12%	40µM*	-1%
COc1ccc(NC(=S)NCCN2CCC(C)CC2)cc1Cl	14µM*	-29%	-30%	4%	2%
COc1ccc(NC(=O)c2coc(C)c2)cc1	3%	-12%	-1%	0%	0%
COc1ccc(CNC(=O)C2(C)Cc3c(-c4ccccc4)ccnc3O2)cc1OC (stereo unspecified)	·	13%	3%	·	·
Clc1ccc(-c2cn3nc4c(nc3n2)CCCC4)cc1	?	1%	-9%	?	14µM*
COc1cc(OC)c(C(=O)CCCN2CCCC2)c(OC)c1	-4%	-6%[18.4 µM]	-13%	-18%	0%
O=C(Oc1oc(-c2ccco2)nc1C=Nc1ccccc1)c1ccco1	-10%	?	?	1.6µM*	8%
Cn1c(=O)c(C(=O)NNC(=O)c2ccccc2F)c(O)c2ccccc21	2%	-8%	3%	-8%	4%
Cc1cc([N+](=O)[O-])c2c(c1C)C1C=CCC1C(c1ccccn1)N2 (stereo unspecified)	?	·	·	22µM*	-8%
O=C(N/N=C/c1ccccn1)c1ccccc1	9%	14%	-1%	-6%	-10%
Cc1ccc(CSCC(=O)N(C)CC(=O)Nc2ccc(Br)cc2C)cc1	·	-2%	1%	50µM*	·
COC(=O)N/N=C(C)\C=C\c1ccco1	-9%	5%	3%	45µM*	-15%
CCNC(=S)NNC(=O)c1cc(-c2cccc(C)c2)nc2ccccc12	?	?	-3%	1%	?
N#CC1(NC(=O)Cn2ncc(Cl)c(Cl)c2=O)CCCCC1	·	27%	3%	18µM*	·
CCC(c1c(C)[nH]oc1=O)c1c(C)[nH]oc1=O	-18%	-1%	-10%	25µM*	0%
CCCCNC(=O)CCCCn1c(=S)[nH]c2c([nH]c3ccc(OC)cc32)c1=O	4%	3%	-12%	-7%	-2%
O=C(CCc1ccccc1)NNC(=S)NC(=O)c1ccccc1	14%	?	1%	8%	-12%
C[C@H]1C=CC(=O)O[C@H]1c1ccccc1	4%	-2%	2%	·	·
NCC(O)c1cc(O)c(O)cc1F (stereo unspecified)	5.6µM*	0%[18.4 µM]	-5%	45µM*	·
NC(=O)c1ccc(NC(=O)COC(=O)CCCOc2ccccc2)cc1	·	2%	-3%	0%	·
Cc1ccc(N(CC(=O)NCC2CCCO2)C(=O)CCC(=O)Nc2ccccn2)cc1 (stereo unspecified)	1%	-6%	-2%	-2%	2%
O=C(CCCN1C(=O)c2cccnc2Oc2ccc(Cl)cc21)N1CCCCC1	14%	14%	6%	13µM*	-7%
Cc1occc1C(=O)NCCCCc1ccccc1	-13%	?	-14%	20µM*	2%
O=C(c1ccc(S(=O)(=O)Cc2ccccc2F)c([N+](=O)[O-])c1)N1CCCC1	-9%	-10%	2%	10µM*	14%
Cc1ccc(C(=O)Oc2oc(-c3ccco3)nc2C=Nc2ccc(Cl)cc2)cc1	-4%	-16%	-24%	2.2µM*	-6%
SMILES	Giardia FBPA inh	RE007 growth inh	TbPYK inhibitor	Sm TGR inh	LmPK inh
CN(C)S(=O)(=O)c1ccc(/C(O)=C2/C(=O)C(=O)N(Cc3cccnc3)C2c2cccs2)cc1 (stereo unspecified)	5%	-3%	0%	25µM*	-1%
CCN(Cc1ccc(OC)c(F)c1)C(=O)CCl	0%	12%	0%	11µM*	8%
Cc1cc(-c2ccccc2)[nH]c(=O)c1C#N	4%	5%	4%	-2%	1%
Cn1c(=O)[nH]c(=O)c2c1nc([N+](=O)[O-])n2Cc1ccccc1	14µM*	6%	-2%	1.8µM*	-4%
CCS(=O)(=O)NCCc1cc2cc(C)c(C)cc2[nH]c1=O	-1%	-7%	-23%	-24%	4%
CC1=CC(c2ccccc2)n2nc(N3C(=O)c4ccccc4C3=O)nc2N1 (stereo unspecified)	-1%	19%	-3%	35µM*	2%
C#CC(=O)N(c1ccc(OC)c(OC)c1)C(C(=O)NC1CCCC1)c1cccs1 (stereo unspecified)	-2%	26%	0%	5.6µM*	-6%
COc1ccccc1CN1Cc2cccc3c2[C@@H](CC1=O)[C@H](O)[C@H](O)C3	·	5%	-2%	-19%	·
Cc1ccccc1NC1c2ccccc2C(=O)N1Cc1ccco1 (stereo unspecified)	-12%	10%	-12%	20µM*	12%
CC(CC(=O)NCCc1ccc(S(N)(=O)=O)cc1)c1ccccc1 (stereo unspecified)	15%	1%	1%	14%	-1%
O=C(NCc1cccnc1)c1ccccc1NS(=O)(=O)c1ccc(F)cc1	-6%	-3%	9%	-1%	2%
CCOc1ccc2[nH]c(=O)c(CN(Cc3ccco3)C(CC)c3nnnn3Cc3ccccc3)cc2c1 (stereo unspecified)	-17%	20%	-19%	16µM*	4%
COc1ccc(NC(=O)N(C)[C@H]2C[C@H]3c4[nH]c5ccc(-c6cccc(C)c6)cc5c4CCN3C[C@H]2[C@H](C)O)cc1	·	12%	-3%	·	·
C[C@@H]([C@@H](O)c1ccccc1)N(C)C(=O)C(N)Cc1ccccc1 (stereo partly specified)	-8%	9%	2%	-23%	-1%
CCCCOc1ccc(-c2cc(C(=O)NNC(=S)NCC)c3ccccc3n2)cc1	-11%	63µM*	-10%	6%	-26%
O=c1[nH]c(=O)n(Cc2ccccc2)c(O)c1C=NCCN1CCNCC1	0%	14%	7%	35µM*	1%
Cc1ccc(NNC(=O)c2ccno2)cc1Cl	-6%	25%	-2%	-2%	2%
CC(C)CCNc1nc(-c2ccco2)c2c(c1C#N)CCCC2	0%	3%	-17%	40µM*	-9%
CC[C@@]1(c2ccccc2OC)C(=O)N(C(=O)OC)N1C(=O)OC	1%	-12%	-1%	25µM*	-4%
CCN(CC)CCCNC(=O)/C=C/C(=O)O	6%	10%	10%	2.5µM*	4%
O=C(Sc1ccccc1)c1cccc(Cn2cc(C(F)(F)F)ccc2=O)c1	-4%	-3%	0%	22µM*	1%
Cc1occc1C(=O)NCc1ccc(C(=O)O)o1	-17%	-3%	3%	40µM*	2%
COCCn1c(C)c(C)c(S(=O)(=O)c2ccccc2)c1N	-28%	10%	-8%	1µM*	4%
Cc1nc(SCC(=O)N(C)Cc2ccco2)c2c(C)c(C)sc2n1	0%	-2%	-14%	45µM*	1%

Screening data (PubChem)
